Consider 36 compounds from ChEMBL document CHEMBL3433997, “St. Jude Leishmania screening dataset” (2016).

What all share (assay type): functional
Experiment [1] deals with Solute carrier family 2, facilitated glucose transporter member 1 (Homo sapiens) (UniProt P11166). Nature of the experiment: ST_JUDE_LEISH: Cytotoxicity at 2uM final concentration against transgenic Leishmania Mexicana promastigotes LmGLUT1 that are glucose transport deficient and complemented with the human glucose transporter GLUT1. Activity is measured by DNA content using SYBR green in vitro.

For experiment [2], the target named is Hexose transporter 1 (Plasmodium falciparum) (UniProt O97467). Put plainly: ST_JUDE_LEISH: Cytotoxicity at 2uM final concentration against transgenic Leishmania Mexicana promastigotes LmPfHT that are glucose transport deficient and complemented with the Plasmodium falciparum hexose transporter. Activity is measured by DNA content using SYBR green in vitro.

For experiment [3], the target named is Glucose transporter (Leishmania mexicana) (UniProt O61059). Put plainly: ST_JUDE_LEISH: Cytotoxicity at 2uM final concentration against transgenic Leishmania Mexicana promastigotes LmGT2 that are glucose transport deficient and complemented with the L. Mexicana glucose transporter 2. Activity is measured by DNA content using SYBR green in vitro.

Chain of Solute carrier family 2, facilitated glucose transporter member 1 (Homo sapiens) (P11166 whole entry): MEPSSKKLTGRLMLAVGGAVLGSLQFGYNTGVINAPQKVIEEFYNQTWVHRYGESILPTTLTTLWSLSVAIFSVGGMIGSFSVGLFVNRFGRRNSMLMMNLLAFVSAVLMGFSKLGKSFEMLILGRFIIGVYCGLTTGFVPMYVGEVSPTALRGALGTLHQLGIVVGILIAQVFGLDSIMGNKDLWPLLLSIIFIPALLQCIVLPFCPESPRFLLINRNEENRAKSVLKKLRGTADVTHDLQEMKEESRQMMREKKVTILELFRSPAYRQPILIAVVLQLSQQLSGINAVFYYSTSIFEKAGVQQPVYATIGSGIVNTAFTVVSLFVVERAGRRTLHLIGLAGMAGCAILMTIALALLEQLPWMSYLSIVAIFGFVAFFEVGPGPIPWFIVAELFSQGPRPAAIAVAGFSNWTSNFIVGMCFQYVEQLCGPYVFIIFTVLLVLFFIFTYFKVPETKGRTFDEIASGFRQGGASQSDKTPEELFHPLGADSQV

In the case of `Nc1nc(N)c2c(ccn2Cc2cc3c(cc2Cl)OCO3)n1`, the inhibition was found to be 4.12% in experiment [1], 2.86% in experiment [2] and 10.5% in experiment [3].

Turning to `Cc1cccc2nc(-c3ccc(-c4cccc(NC(=O)Nc5cccc(C#N)c5)c4)cc3)[nH]c12`, the inhibition is 0.79% in experiment [1], -0.19% in experiment [2] and -1.23% in experiment [3].

Take `OC(c1cccc(OCc2ccccc2)c1)C1CN(CCc2ccccc2)CCC1(O)c1ccccc1` (stereo not drawn): the inhibition in experiment [1] was -1.45%; in experiment [2], -0.62%; in experiment [3] it was -0.2%.

As for `Nc1nc(N)c2cc(N(Cc3ccccc3)Cc3ccccc3)ccc2n1`, the results for the inhibition in experiment [1], in experiment [2] and in experiment [3] were 16.1%, 17.2% and 10.8%, respectively.

`Fc1cccc(Nc2nc(NCCc3ccc(Cl)cc3)nc(Nc3cccc(F)c3)n2)c1`: the inhibition is 2.39% in experiment [1], 2.12% in experiment [2] and -4.86% in experiment [3].

Turning to `COc1cccc(CN2CCCC(CCC(=O)Nc3ccc(C(F)(F)F)cc3)C2)c1O` (stereo not drawn), the inhibition in experiment [1] was found to be 1.04%; in experiment [2], 2.12%; in experiment [3], 1.85%.

Turning to `COc1cc(OC)cc(-c2nn(-c3ccc([N+](=O)[O-])cc3Cl)c(=S)n2Cc2ccco2)c1`, the inhibition in experiment [1] is -1.56%; in experiment [2], -0.65%; in experiment [3], 2.4%.

As for `c1ccc(-c2cccnn2)cc1`, the inhibition in experiment [1] is 1.25%; in experiment [2] it was 1.26%; in experiment [3] it was 1.72%.

Turning to `CC[C@H]1CN2CCc3cc(OC)c(OC)cc3[C@@H]2C[C@@H]1CC1=NCCc2c1[nH]c1ccc(OCc3ccccc3)cc21`, the inhibition in experiment [1] amounted to 0.63%; in experiment [2] it was 0.59%; in experiment [3] it was 2.89%.

Turning to `CN1CCC(C(=O)N(Cc2ccc(-c3ccc(CNCCc4ccc(S(C)(=O)=O)cc4)cn3)cc2)Cc2cccc(F)c2)CC1`, the inhibition in experiment [1] was found to be 1.69%; in experiment [2] it was 0.58%; in experiment [3], 0.97%.

Regarding `C=C[C@H]1CN(CCCCCCC)CC[C@H]1CC(O)Cc1ccnc2cc(O)c(OC)cc12` (stereo partly drawn), the inhibition in experiment [1] is -1.66%; in experiment [2], -0.12%; in experiment [3], 0.32%.

For the compound `COc1cc(NCCCNCc2cn(Cc3cc(Br)cc(Br)c3)c3ccccc23)nc2ccccc12`, the inhibition in experiment [1] worked out at 4.87%; in experiment [2], 1.54%; in experiment [3], 2.54%.

For `CC(C)(C)c1ccc(S(=O)(=O)Nc2ccccc2Cn2nc(N3CCNCC3)ccc2=O)cc1`, the inhibition in experiment [1] amounted to 8.03%; in experiment [2] it was 7.83%; in experiment [3] it was 8.79%.

Turning to `O=C(/C=C/c1ccc(Cl)c(Cl)c1)N1CCC(NCc2c[nH]c3ccccc23)CC1`, the inhibition in experiment [1] stood at 1.33%; in experiment [2], 1.05%; in experiment [3] it was 1.05%.

Consider `COc1ccc(Nc2ncc3c(-c4cccc(NC(=O)Cc5cccc(O)c5)c4)c[nH]c3n2)cc1OC`, for which the results for the inhibition in experiment [1], in experiment [2] and in experiment [3] were -1.87%, 1.51% and 3.39%, respectively.

Consider `CCc1ccc(NC(=O)c2cccc(CN3CCCN(Cc4ccc(OC)cc4)CC3)c2)cc1`, for which the inhibition in experiment [1] was 1.52%; in experiment [2], 0.1%; in experiment [3] it was 0.16%.

Consider `CC(C)COc1ccc(Cl)cc1Cc1ccc(-c2nc3cc(CCN4CCCC4)ccc3[nH]2)o1`, for which the inhibition came to 0.75% in experiment [1], 3.33% in experiment [2] and 2.08% in experiment [3].

With `O=C(Nc1cccc(CN2CCCN(Cc3ncc[nH]3)CC2)c1)c1cc2ccccc2s1`, the inhibition in experiment [1] amounted to 3.43%; in experiment [2], 5.48%; in experiment [3], 3.3%.

Turning to `COc1cc(OC)cc(-c2nn(-c3ccc([N+](=O)[O-])cc3C#N)c(=S)n2Cc2ccco2)c1`, the inhibition in experiment [1] is 0.03%; in experiment [2], -1.55%; in experiment [3] it was 4.15%.

As for `O=C(/C=C/c1ccc(Cl)c(Cl)c1)NCCCCCN1CCC(NC(=O)Nc2ccc(Oc3ccccc3)cc2)C1` (stereo not drawn), the inhibition in experiment [1] was found to be 2.36%; in experiment [2], 1.54%; in experiment [3], 0.16%.

As to `O=C(NCCCCN1CCN(c2cccc3c2OCCO3)CC1)c1ccc(NC(=O)c2cc(Cl)cc(Cl)c2)cc1`, the inhibition in experiment [1] is 2.62%; in experiment [2], 2.75%; in experiment [3], 3.56%.

With `O=C(N[C@@H](CC1CCCCC1)C(=O)NC1CCCc2ccccc21)c1ccc(O)c(-c2cccc(C(F)(F)F)c2)c1` (stereo partly drawn), the inhibition in experiment [1] is 4.07%; in experiment [2], 1.73%; in experiment [3], 2.66%.

`CN(C)Cc1ccc(-c2ccc(NC(=O)c3ccc4c(=O)n(Cc5ccoc5)cnc4c3)cc2)cc1`: the inhibition in experiment [1] was 1.36%; in experiment [2], 1.35%; in experiment [3] it was -0.37%.

Take `Cc1nc2nc(N)nc(N)c2c(C)c1Cc1cccc(C(F)(F)F)c1`: the inhibition was -1.41% in experiment [1], -2.48% in experiment [2] and -2.32% in experiment [3].

On to `COc1ccc2[nH]c(C(=O)Nc3ccc4[nH]c(-c5ccccc5)nc4c3)cc2c1`, for which the inhibition amounted to 4.44% in experiment [1], 2.1% in experiment [2] and 0.82% in experiment [3].

Turning to `CCc1ccc(NC(=O)c2ccc(CN3CCCN(CCC(C)C)CC3)cc2)cc1`, the inhibition in experiment [1] was 7.61%; in experiment [2], 4.69%; in experiment [3], 5.85%.

`Cn1c(Nc2cc(C(C)(C)C)on2)nc2cc(Nc3ccnc(Nc4cccc(CS(C)(=O)=O)c4)n3)ccc21`: the inhibition in experiment [1] is 0.14%; in experiment [2], 2.81%; in experiment [3] it was -0.39%.

On to `COc1ccc2ncc(Cl)c(CCN3C[C@H](CNCc4ccc5c(n4)NC(=O)CS5)[C@H](O)C3)c2n1`, for which the inhibition in experiment [1] stood at 5.41%; in experiment [2], 2.07%; in experiment [3], 2.02%.

In the case of `CC(C)(C)[C@@H](Nc1ccc(C#N)c2ccccc12)C(=O)NC1(Cc2ccc(O)c(Br)c2)CCCC1`, the inhibition in experiment [1] was 2.05%; in experiment [2], 3.09%; in experiment [3] it was -0.09%.

With `C[C@@H](COc1ccccc1)NCC(O)c1ccc([N+](=O)[O-])c(OCc2ccccc2)c1` (stereo partly drawn), the inhibition in experiment [1] is 0.54%; in experiment [2], 0.96%; in experiment [3] it was 0.1%.

`NCCCNc1nc(Nc2cccc(C(N)=O)c2)c2c(=O)[nH]ccc2n1`: the inhibition was -0.41% in experiment [1], 1.23% in experiment [2] and 0.77% in experiment [3].

Consider `CN(C)CCCNCc1ccc(-c2ccc(CNCCc3ccccc3)cc2)cc1`, for which the inhibition in experiment [1] was -0.43%; in experiment [2], 0.15%; in experiment [3], -0.49%.

Take `COCn1ccc2c3c(N)nc(N)nc3ccc21`: the figures for the inhibition in experiment [1], in experiment [2] and in experiment [3] were 0.07%, 6.21% and 2.32%, respectively.

`CCOC(=O)c1nc(-c2cccc(F)c2)[nH]c1N`: the inhibition in experiment [1] was 1.32%; in experiment [2], 0.39%; in experiment [3], 2.23%.

As to `CN1CCN(c2ccnc3ccc(NC(=O)Nc4cccc5c(-c6ccncc6)cccc45)cc23)CC1`, the inhibition in experiment [1] was -0.27%; in experiment [2] it was -0.42%; in experiment [3], 0.32%.

Turning to `OCC1CCN(Cc2ccc(-c3cccc(-c4nc5ccccc5[nH]4)c3)cc2)CC1`, the figures for the inhibition in experiment [1], in experiment [2] and in experiment [3] were 1.15%, 1.08% and 3.83%, respectively.
